Data on 14 compounds can be found in PubChem BioAssay (NCATS).

SMILES strings stand for the structures. Unmarked numbers belong to inactive results. Records with an inconclusive call do not appear. Active and inactive are the calls of the source. Unless noted, the call rests on the fitted dose curve; in most records, active means well fitted curve in the direction sought with a large enough effect; inconclusive means small, poorly fitted or top-dose-only effect, or another doubt; inactive means no such curve, though single readings can be large; an effect the other way counts as inactive or inconclusive.

The nature of experiment [1]: Cell Viability - Hek293 (AID 427;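 active means compounds whose dose-response curve shows a full or clear partial loss of cell viability, called from curve shape rather than a numeric limit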;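 further: potency means the concentration at half of the fitted maximal effect; cells exposed to compound for 40 hours at 37 °C before reading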). The conditions noted are these: qHTS. In short, it runs like this: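 Luminescent ATP read-out (CellTiter-Glo, 20 min RT) after 40 hr compound exposure at 37 °C in complete medium. Signal normalized to DMSO (basal) and 100 uM tamoxifen (100% inhibition); concentration-response fitted with the standard Hill equation to give AC50.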
Experiment [2] in a line: Cell Viability - LYMP2-005 (AID 967). The conditions noted are these: LYMP2-005 lymphoblastoid cell viability; series mostly up to 92.2 µM. In short, it runs like this: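 qHTS viability screen in LYMP2-005 cells: 24 h at 37 C with compound, ATP luminescence via CellTiter-Glo, AC50 from Hill curves.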
Experiment [3] is described as follows: Cell Viability - LYMP2-021 (AID 974).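 Further: compound exposure lasts 24 hours at 37 °C; nearly all actives have a fitted effect of over 55% in size.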 Further: potency means the concentration at half of the fitted maximal effect. As to conditions: LYMP2-021 lymphoblastoid cells viability; series mostly up to 92.2 µM. Summed up:
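Concentration-response cytotoxicity in a human lymphoblastoid line: 24 hr treatment at 37 C in complete culture medium, tetraoctylammonium bromide as positive control, luminescent ATP quantitation as viability measure.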

Experiment [4] can be described thus: Cell Viability - LYMP2-002 (AID 977). The conditions noted are these: LYMP2-002 lymphoblastoid cell viability, qHTS; series mostly up to 92.2 µM. In short, it runs like this: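 Luminescent ATP readout (CellTiter-Glo, 30 min room temperature) after 24 h compound exposure at 37 C of a human lymphoblastoid line, 2500 cells/well. AC50 values derived by standard Hill fitting of qHTS concentration-response data.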

The nature of experiment [5]: Cell Viability - LYMP2-008 (AID 980). Further: nearly all actives have a fitted effect of over 60% in size. As to conditions: LYMP2-008 lymphoblastoid cell viability, qHTS; series mostly up to 92.2 µM. Summed up: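 Acute cytotoxicity is scored as concentration-dependent loss of cellular ATP in a human lymphoblastoid line after 24 hr treatment at 37 C. ATP is quantified by luciferase luminescence.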
Background: Quantitative high-throughput screening tests each substance at several concentrations.

Experiment [6] in a line: Cell Viability - LYMP2-014 (AID 983). Further: nearly all actives have a fitted effect of over 50% in size. As to conditions: LYMP2-014 lymphoblastoid cells, viability qHTS; series mostly up to 92.2 µM. In short, it runs like this:
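Decrease in intracellular ATP after 24 hr treatment at 37 C, measured by luciferase luminescence, indicated cytotoxicity. Concentration-response data were fitted with the standard Hill equation to give AC50.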

Experiment [7] can be described thus: Cell Viability - LYMP2-016 (AID 984).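 Further: cells exposed to compound for 24 hours at 37 °C; nearly all actives have a fitted effect of over 55% in size.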 As to conditions: LYMP2-016 lymphoblastoid cell viability, qHTS; series mostly up to 92.2 µM. Summed up:
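Acute toxicity in a Coriell human lymphoblastoid line is scored as loss of intracellular ATP over 24 h of treatment in complete medium. CellTiter-Glo signal is fitted across concentrations with the Hill equation to give AC50.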

The nature of experiment [8]: Cell Viability - LYMP2-024 (AID 988).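 Further: cells exposed to compound for 24 hr at 37 °C; nearly all actives have a fitted effect of over 60% in size.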 Further: potency means the concentration at half of the fitted maximal effect. The conditions noted are these: LYMP2-024 lymphoblastoid cell viability; series mostly up to 92.2 µM. In short, it runs like this:
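Acute toxicity is measured as concentration-dependent loss of intracellular ATP in a human lymphoblastoid line treated 24 hours at 37 C. Luciferase luminescence quantifies ATP; AC50 values come from standard Hill-equation modelling.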

The target of experiment [9] is Glucocorticoid receptor (Homo sapiens) (UniProt P04150). Description: qHTS assay for small molecule antagonists of glucocorticoid receptor signaling (AID 588533; active means well fitted inhibition curve with a large enough effect in the signal ratio, with a control signal flat, not every such curve was filed as active; the % refers to the signal ratio;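 further: cells stimulated with 2 nM dexamethasone as agonist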). As to conditions: HeLa MMTV-bla, GRE beta-lactamase ratio, antagonist mode, 18 h; series mostly up to 76.8 µM. Summed up: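 Antagonist-mode qHTS: compound titrations added to GRE-bla HeLa cells, then dexamethasone 2 nM final; 18 h, 37 C. CCF4 FRET fluorescence normalized to dexamethasone and DMSO; IC50 from Hill fit.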

For experiment [10], the target named is Peroxisome proliferator-activated receptor gamma (Homo sapiens) (UniProt P37231). Description: qHTS assay for small molecule antagonists of peroxisome proliferator-activated receptor gamma signaling (AID 588537; active means well fitted inhibition curve with a large enough effect in the signal ratio, with a control signal flat, not every such curve was filed as active; the % refers to the signal ratio;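 further: reporter cells co-stimulated with 50 nM rosiglitazone agonist during compound treatment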). The conditions noted are these: HEK293 PPARg-UAS-bla, beta-lactamase ratio, antagonist mode; series mostly up to 76.8 µM. In short, it runs like this:
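PPAR-gamma-UAS-bla HEK293 cells (3000/well, 1% charcoal/dextran-stripped FBS) were preincubated 6-6.5 h at 37 C, given titrated compounds, then stimulated with 50 nM rosiglitazone for 16 h. Beta-lactamase activity was read with CCF4 dye; IC50 came from Hill fits.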

For experiment [11], the target named is Vitamin D3 receptor (Homo sapiens) (UniProt P11473). Briefly: qHTS assay for small molecule antagonists of vitamin D receptor signaling (AID 588541; calls by dose curve;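 further: receptor activated by calcitriol during compound treatment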). As to conditions: HEK293T VDR-UAS-bla, beta-lactamase ratio, antagonist mode; series mostly up to 76.7 µM. Summed up:
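VDR-UAS-bla HEK293T cells (2000/well, 2% charcoal-stripped FBS) were treated with titrated compounds plus 1-alpha,25-dihydroxyvitamin D3 (50 nM or 3 nM final) for 16 h at 37 C. CCF4 beta-lactamase fluorescence was read; Hill fits gave IC50.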

Experiment [12] is described as follows: qHTS assay for small molecule antagonists of the retinoid-related orphan receptor gamma (ROR-gamma) signaling pathway - cell viability counter screen (AID 720652; active means well fitted curve in the direction sought with a large enough effect in the repeat runs; an effect the other way counts as inactive or inconclusive;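 further: CHO reporter cells with doxycycline-induced ROR-gamma expression; compound exposure lasted 16 hr before ATP read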). As to conditions: RORgamma reporter cell line viability counter screen; series mostly up to 92.2 µM. Summed up:
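Cytotoxicity is quantified via intracellular ATP (CellTiter-Glo luminescence) in doxycycline-induced CHO ROR response element-luciferase reporter cells treated with compound for 16 hr at 37 C, 5% CO2.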

Experiment [13] in a line: Cellular Toxicity (caspase-3) Mesangial (AID 660).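 Further: combined caspase 3 and 7 activity read by Caspase-Glo luminescence; cells exposed to compound for 16 h before the caspase read.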 The conditions noted are these: mesangial cells, normalized: DMSO 0%, 100 µM tamoxifen 100%; series mostly up to 91.7 µM. Summed up: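 Concentration-response qHTS: compound-induced rise in caspase 3/7 luminescence in human mesangial cells after 16 h, normalized to DMSO and 100 uM tamoxifen controls.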
Experiment [14] has as its target Guanine nucleotide-binding protein G(i) subunit alpha-1 (Homo sapiens) (UniProt P63096). Briefly: qHTS Assay for Inhibitors of RGS12 GoLoco Motif Activity (Green Fluorophore) (AID 879).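 Further: negative values mean loss of peptide binding seen as reduced polarization.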 As to conditions: Galphai1/FITC-RGS12 GoLoco peptide, fluorescence polarization; series mostly up to 57.1 µM. Summed up: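 Fluorescence polarization assay: 50 nM Gαi1 with 10 nM FITC-labeled RGS12 GoLoco peptide in 10 mM Tris pH 7.5, 150 mM NaCl, 0.1 mM GDP, 0.05% NP40, 10 min at room temperature with compound.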

Experiment [15] deals with Pyruvate kinase (Leishmania mexicana) (UniProt Q27686). Description: qHTS Validation Assay for Inhibitors of Leishmania Mexicana Pyruvate Kinase (AID 945). As to conditions: purified L. mexicana pyruvate kinase, enzyme activity, E451W mutant enzyme; series mostly up to 57.5 µM. In short, it runs like this: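 qHTS eight-point titrations against 0.2 nM LmPYK (E451W) in imidazole buffer pH 7.2 with 0.5 mM PEP, 0.1 mM ADP; 1 h, room temperature. Readout: PKLight luminescence, normalized to neutral DMSO wells.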

Experiment [16] deals with Alpha-galactosidase (Coffea arabica) (UniProt Q42656). Description: Counterscreen for Glucocerebrosidase Inhibitors: qHTS Assay for Coffee Bean alpha-Galactosidase at pH 4.5 (AID 957). As to conditions: purified coffee bean alpha-galactosidase, fluorogenic substrate; series mostly up to 76.9 µM. Summed up:
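AC50 values derive from Hill-equation modeling of concentration-response data, normalized to no-enzyme and full-activity controls. The pH 4.5 citrate assay used 2 nM coffee bean enzyme and 80 uM fluorogenic substrate for 20 min.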

For experiment [17], the target named is Alpha-galactosidase A (Homo sapiens) (UniProt P06280). Briefly: Counterscreen for Glucocerebrosidase Inhibitors: qHTS Assay for Human alpha-Galactosidase at pH 4.5 (AID 992). As to conditions: purified enzyme, fluorogenic substrate; series mostly up to 76.9 µM. In short, it runs like this: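 Enzyme at 2 nM final was combined with compound (0.7 nM to 77 uM) and 80 uM 4-methylumbelliferyl alpha-D-galactopyranoside in 50 mM citric acid, 0.005% Tween-20, pH 4.5. After 20 min at room temperature, fluorescence was read (Ex 365/Em 440 nm); AC50 came from Hill fits.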
In general terms: The purpose of a counterscreen is to sort out artefacts and off-target activity.

The target of experiment [18] is alpha-glucosidase (Oryza sativa, rice) (UniProt Q653V4). Briefly: Counterscreen for Glucocerebrosidase Inhibitors: qHTS Assay for Rice alpha-Glucosidase at pH 5.0 (AID 997). As to conditions: rice alpha-glucosidase enzyme activity; series mostly up to 76.9 µM. In short, it runs like this:
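Rice alpha-glucosidase (4 nM final) with 400 uM 4-methylumbelliferyl-alpha-D-glucopyranoside in citrate buffer pH 5.0, 20 min at room temperature, stopped at pH 10; fluorescence 365/440 nm, compounds 0.7 nM–77 uM, AC50 from Hill fits.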

For experiment [19], the target named is Alpha-galactosidase (Coffea arabica) (UniProt Q42656). Description: Counterscreen for Glucocerebrosidase Inhibitors: qHTS Assay for Coffee Bean alpha-Galactosidase at pH 5.9 (AID 998). The conditions noted are these: coffee bean alpha-galactosidase enzyme assay; series mostly up to 76.9 µM. Summed up: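 Green coffee bean enzyme (2 nM final) was incubated with compounds (0.7 nM–77 uM) and 4-methylumbelliferyl alpha-D-galactopyranoside (80 uM) in citrate buffer pH 5.9, 20 min at room temperature. High-pH stop; fluorescence 365/440 nm; AC50 from Hill fits.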
Alpha-galactosidase (Coffea arabica), sequence (Q42656 whole entry, looked up): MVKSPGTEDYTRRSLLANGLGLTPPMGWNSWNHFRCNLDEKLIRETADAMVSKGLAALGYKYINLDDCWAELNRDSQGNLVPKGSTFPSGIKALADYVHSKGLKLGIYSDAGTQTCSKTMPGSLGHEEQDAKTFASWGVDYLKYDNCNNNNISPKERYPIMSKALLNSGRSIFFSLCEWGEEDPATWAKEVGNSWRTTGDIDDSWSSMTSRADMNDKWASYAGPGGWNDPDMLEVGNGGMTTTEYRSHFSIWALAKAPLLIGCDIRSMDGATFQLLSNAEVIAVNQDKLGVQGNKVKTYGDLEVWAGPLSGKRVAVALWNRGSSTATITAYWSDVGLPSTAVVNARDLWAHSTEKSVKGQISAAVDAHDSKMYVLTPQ

Peroxisome proliferator-activated receptor gamma (Homo sapiens), sequence (P37231 whole entry, looked up): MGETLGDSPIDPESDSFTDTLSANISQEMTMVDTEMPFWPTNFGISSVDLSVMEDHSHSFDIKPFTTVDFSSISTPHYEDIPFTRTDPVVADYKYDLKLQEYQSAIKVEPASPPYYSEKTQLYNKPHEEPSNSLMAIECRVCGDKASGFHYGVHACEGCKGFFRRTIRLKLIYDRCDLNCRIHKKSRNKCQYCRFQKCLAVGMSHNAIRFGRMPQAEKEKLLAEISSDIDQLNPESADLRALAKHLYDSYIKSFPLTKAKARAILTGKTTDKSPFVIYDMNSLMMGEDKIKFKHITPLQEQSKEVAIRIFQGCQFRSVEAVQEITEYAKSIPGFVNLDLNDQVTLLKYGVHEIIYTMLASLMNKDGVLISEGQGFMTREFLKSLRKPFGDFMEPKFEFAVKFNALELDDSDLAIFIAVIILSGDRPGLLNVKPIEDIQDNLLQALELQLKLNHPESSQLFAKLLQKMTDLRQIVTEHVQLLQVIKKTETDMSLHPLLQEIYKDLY
Alpha-galactosidase A (Homo sapiens), sequence (P06280 whole entry, looked up): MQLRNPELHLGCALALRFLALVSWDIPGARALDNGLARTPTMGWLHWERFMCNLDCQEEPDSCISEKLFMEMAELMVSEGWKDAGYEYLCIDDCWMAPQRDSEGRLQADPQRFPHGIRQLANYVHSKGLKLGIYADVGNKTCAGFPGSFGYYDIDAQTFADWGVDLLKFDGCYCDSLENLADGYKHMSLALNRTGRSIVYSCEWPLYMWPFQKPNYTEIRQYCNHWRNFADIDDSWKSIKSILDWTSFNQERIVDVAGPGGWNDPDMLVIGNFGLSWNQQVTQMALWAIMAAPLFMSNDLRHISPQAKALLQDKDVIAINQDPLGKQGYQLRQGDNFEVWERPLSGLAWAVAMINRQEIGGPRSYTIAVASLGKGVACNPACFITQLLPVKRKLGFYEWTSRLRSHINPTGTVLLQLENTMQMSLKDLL
Vitamin D3 receptor (Homo sapiens), sequence (P11473 whole entry, looked up): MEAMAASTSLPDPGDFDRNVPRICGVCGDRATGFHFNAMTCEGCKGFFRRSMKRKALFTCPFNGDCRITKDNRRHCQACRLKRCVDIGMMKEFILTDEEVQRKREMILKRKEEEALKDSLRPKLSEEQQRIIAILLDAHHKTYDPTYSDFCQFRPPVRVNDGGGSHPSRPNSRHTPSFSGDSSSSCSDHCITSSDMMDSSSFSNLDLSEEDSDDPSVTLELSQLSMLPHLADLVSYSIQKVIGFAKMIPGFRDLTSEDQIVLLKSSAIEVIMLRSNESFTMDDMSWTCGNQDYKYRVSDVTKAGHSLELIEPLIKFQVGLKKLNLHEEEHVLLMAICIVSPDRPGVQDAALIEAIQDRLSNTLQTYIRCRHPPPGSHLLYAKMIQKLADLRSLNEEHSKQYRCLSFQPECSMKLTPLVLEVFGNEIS
Pyruvate kinase (Leishmania mexicana), sequence (Q27686 2-499 E452W): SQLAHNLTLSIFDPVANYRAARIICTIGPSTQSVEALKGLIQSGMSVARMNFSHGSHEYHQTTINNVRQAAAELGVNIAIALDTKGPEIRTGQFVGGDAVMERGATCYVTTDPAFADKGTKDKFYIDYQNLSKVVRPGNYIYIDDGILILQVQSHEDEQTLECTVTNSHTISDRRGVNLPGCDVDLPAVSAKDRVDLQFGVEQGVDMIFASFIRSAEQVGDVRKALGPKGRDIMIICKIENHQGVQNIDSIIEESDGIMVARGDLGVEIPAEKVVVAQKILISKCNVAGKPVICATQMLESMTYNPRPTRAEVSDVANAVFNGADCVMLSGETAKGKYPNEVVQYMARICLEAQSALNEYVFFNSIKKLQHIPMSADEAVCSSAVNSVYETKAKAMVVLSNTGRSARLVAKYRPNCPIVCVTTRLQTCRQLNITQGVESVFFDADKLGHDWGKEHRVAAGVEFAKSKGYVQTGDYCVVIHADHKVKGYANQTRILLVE
Guanine nucleotide-binding protein G(i) subunit alpha-1 (Homo sapiens), sequence (P63096 whole entry, looked up): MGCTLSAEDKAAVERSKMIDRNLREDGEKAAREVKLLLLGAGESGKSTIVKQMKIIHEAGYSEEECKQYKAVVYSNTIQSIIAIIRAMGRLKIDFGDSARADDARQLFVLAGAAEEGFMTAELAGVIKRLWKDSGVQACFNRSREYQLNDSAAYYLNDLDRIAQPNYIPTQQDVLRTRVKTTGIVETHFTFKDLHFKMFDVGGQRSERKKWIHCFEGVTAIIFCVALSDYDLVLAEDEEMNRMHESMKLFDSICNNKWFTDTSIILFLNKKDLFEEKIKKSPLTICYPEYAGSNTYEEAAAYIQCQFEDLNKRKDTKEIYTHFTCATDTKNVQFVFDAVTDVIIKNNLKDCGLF
Glucocorticoid receptor (Homo sapiens), sequence (P04150 whole entry, looked up): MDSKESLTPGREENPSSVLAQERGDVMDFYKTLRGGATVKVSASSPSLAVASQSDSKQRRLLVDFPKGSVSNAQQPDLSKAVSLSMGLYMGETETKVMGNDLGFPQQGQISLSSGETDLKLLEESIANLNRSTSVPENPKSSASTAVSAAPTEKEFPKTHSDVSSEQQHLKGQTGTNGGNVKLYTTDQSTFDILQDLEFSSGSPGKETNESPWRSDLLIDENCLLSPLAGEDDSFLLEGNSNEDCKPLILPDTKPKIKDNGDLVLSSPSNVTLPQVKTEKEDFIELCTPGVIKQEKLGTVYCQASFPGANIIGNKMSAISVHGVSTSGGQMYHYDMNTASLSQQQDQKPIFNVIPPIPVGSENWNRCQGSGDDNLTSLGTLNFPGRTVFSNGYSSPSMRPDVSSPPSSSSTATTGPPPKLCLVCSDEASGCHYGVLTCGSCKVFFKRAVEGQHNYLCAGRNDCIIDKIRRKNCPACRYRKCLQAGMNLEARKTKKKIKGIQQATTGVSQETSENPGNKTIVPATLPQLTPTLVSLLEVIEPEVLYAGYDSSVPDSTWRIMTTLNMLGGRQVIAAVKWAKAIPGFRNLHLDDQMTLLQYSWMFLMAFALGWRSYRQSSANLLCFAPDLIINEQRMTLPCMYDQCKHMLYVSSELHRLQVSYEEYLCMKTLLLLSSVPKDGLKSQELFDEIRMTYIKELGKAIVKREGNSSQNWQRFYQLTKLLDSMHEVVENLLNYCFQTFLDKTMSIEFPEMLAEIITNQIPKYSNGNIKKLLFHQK

On to `CCNc1nc(Cl)nc(NC(C)C)n1`, for which the Potency in experiment [1] is greater than 92 µM. Besides, the Potency result in experiment [2], in experiment [3], in [4], in experiment [5], in experiment [6] and in experiment [7] was “inactive” each time. The Potency result in experiment [8], in experiment [9], in experiment [10] and in experiment [12] was “inactive” each time. The outcome in experiment [11] was inactive.
On to `O=S1OCC2C(CO1)C1(Cl)C(Cl)=C(Cl)C2(Cl)C1(Cl)Cl` (stereo unspecified), for which the outcome in experiment [13] and in [11] was inactive. Further, the Potency entry in experiment [3], in experiment [5] and in [6] was “inactive” throughout.
For `COc1ccc(OC)c([C@H](O)[C@H](C)N)c1`, the call in experiment [14], in experiment [16], in experiment [17], in [18] and in experiment [19] was inactive. The Potency result in experiment [15] was “inactive”.
As to `COC(=O)NC(=S)Nc1ccccc1NC(=S)NC(=O)OC`, the Potency in experiment [1] was greater than 92 µM. Moreover, the result in [13] and in [11] was inactive. Moreover, the Potency entry in [2], in [3], in experiment [4], in [5], in experiment [6] and in [7] was “inactive” each time. Besides, the Potency entry in [8], in [9], in [10] and in experiment [12] was “inactive” in each case.
Turning to `CS(=N)(=O)CC[C@@H](N)C(=O)O` (stereo partly specified), the result in experiment [14], in [16], in experiment [17], in [18] and in [19] was inactive. For the same compound, in experiment [15], the Potency entry was “inactive”.
For the compound `C#CCN(C)[C@@H](C)Cc1ccccc1`, the compound was classed as inactive in experiment [14], in experiment [16], in experiment [17], in experiment [18] and in experiment [19]. Besides, in [15], the Potency entry is “inactive”.
Regarding `CCc1cccc(CC)c1N(COC)C(=O)CCl`, the outcome in [13] was inactive. Besides, the Potency in experiment [8] is 50.1 µM (active). The Potency result in experiment [12] was “inactive”.
As to `C[N+]1(C)[C@@H]2CC[C@H]1CC(OC(=O)[C@@H](CO)c1ccccc1)C2` (stereo partly specified), the compound was classed as inactive in experiment [14], in experiment [16], in experiment [17], in experiment [18] and in experiment [19]. Further, in [15], the Potency entry was “inactive”.
As for `COc1ccc2c(c1OC)C(=O)O[C@H]2[C@H]1c2cc3c(cc2CCN1C)OCO3`, the call in [14], in experiment [16], in experiment [17], in experiment [18] and in experiment [19] was inactive. Besides, the Potency result in experiment [15] was “inactive”.
As for `C[C@]12CC[C@H](O)C[C@@H]1CC[C@H]1[C@H]2CC[C@]2(C)C(=O)CC[C@@H]12`, the outcome in experiment [14], in [16], in experiment [17], in experiment [18] and in [19] was inactive. Moreover, the Potency result in experiment [15] is “inactive”.
On to `ClC1=C(Cl)C2(Cl)C3C(Cl)C=CC3C1(Cl)C2(Cl)Cl` (stereo unspecified), for which the Potency result in experiment [5], in [6], in [7], in experiment [8], in experiment [9] and in [10] was “inactive” throughout.
As to `ClC1=C(Cl)C2(Cl)C3C4C=CC(C4)C3C1(Cl)C2(Cl)Cl` (stereo unspecified), the compound was called inactive in experiment [13] and in [11]. For the same compound, the Potency in experiment [3] is 63.1 µM (active). In addition, the Potency entry in [9] and in experiment [10] was “inactive” each time.
As to `NC[C@H](O)c1ccc(O)cc1`, the outcome in experiment [14], in experiment [16], in experiment [17], in experiment [18] and in experiment [19] was inactive. Also, the Potency entry in experiment [15] is “inactive”.
Take `c1ccc(N=Nc2ccccc2)cc1`: the Potency in [1] was greater than 92 µM. For the same compound, the Potency entry in experiment [2], in experiment [4], in experiment [6], in [7], in experiment [8] and in [9] was “inactive” in each case. Further, the Potency result in [10] and in [12] was “inactive” throughout. Moreover, the outcome in experiment [11] was inactive.
